Values joined by “and” are separate entries in the source; they are usually repeats but may differ in a detail not shown here. Identical values can stand only once. Inconclusive results are not listed. Active and inactive are the calls of the source. The call rests on the fitted dose curve; in most records, active means well fitted curve in the direction sought with a large enough effect; inconclusive means small, poorly fitted or top-dose-only effect, or another doubt; inactive means no such curve, though single readings can be large; an effect the other way counts as inactive or inconclusive.
What was measured:
KB-3-1 = assay: Cytotoxic Profiling of Annotated Libraries Using Quantitative High-Throughput Screening (AID 1296008); conditions: Five cell lines viability, CellTiter-Glo ATP luminescence, 48-72 h; max response: hits give low values; further: nearly all actives have a fitted effect of over 60% in size
Method in brief: (§1)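 Compounds were pin-transferred onto cells and incubated 48 or 72 hr at 37 degree Celsius, 95% humidity. CellTiter-Glo was added, plates sat 10 min at room temperature, then ATP-coupled luminescence was imaged as the viability read-out.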

NIH3T3 [1] = assay: as above; conditions: Five cell lines viability, CellTiter-Glo ATP luminescence, 48-72 h; max response: hits give low values
Method in brief: as §1

CRL-7250 = normal cell line; assay: qHTS assay to identify novel small-molecules to repurpose for Merkel cell carcinoma treatment (AID 1296009); conditions: MCC and control cell lines, CellTiter-Glo viability, 72 h; at 44.8 µM (top of the series) unless noted; further: nearly all actives have a fitted effect of over 60% in size
Method in brief: (§2)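 Cells exposed to NPC (8-point) and MIPE (11-point) compound dilutions for 72 hr at 37 degree celsius; viability read by CellTiter-Glo luminescence, normalized to no-cell and DMSO in-plate controls.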

MCC-13 = assay: as above; conditions: MCC and control cell lines, CellTiter-Glo viability, 72 h; series mostly up to 46 µM
Method in brief: as §2

MCC-26 = assay: as above; conditions: MCC and control cell lines, CellTiter-Glo viability, 72 h; series mostly up to 46 µM
Method in brief: as §2

MKL-1 = assay: as above; conditions: MCC and control cell lines, CellTiter-Glo viability, 72 h; series mostly up to 46 µM
Method in brief: as §2

MKL-2 = assay: as above; conditions: MCC and control cell lines, CellTiter-Glo viability, 72 h; series mostly up to 46 µM
Method in brief: as §2

UISO = assay: as above; conditions: MCC and control cell lines, CellTiter-Glo viability, 72 h; series mostly up to 46 µM
Method in brief: as §2

C33A = assay: Primary qHTS to identify gynecologic anti-cancer compounds using libraries of approved drugs and bioactive compounds (AID 1345084); conditions: Gynecologic cancer cell panel viability, ATPlite luminescence, 48 h; series mostly up to 57.5 µM; further: nearly all actives have a fitted effect of over 55% in size
Method in brief: (§3)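 48 h compound exposure at 37 C, 5% CO2; five-point qHTS. ATPlite luminescence readout of cell ATP.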

CAOV3 = assay: as above; conditions: Gynecologic cancer cell panel viability, ATPlite luminescence, 48 h; series mostly up to 57.5 µM
Method in brief: as §3

CASKI = assay: as above; conditions: Gynecologic cancer cell panel viability, ATPlite luminescence, 48 h; series mostly up to 57.5 µM
Method in brief: as §3

Es-2 = assay: as above; conditions: Gynecologic cancer cell panel viability, ATPlite luminescence, 48 h; series mostly up to 57.5 µM
Method in brief: as §3

HeLa = assay: as above; conditions: Gynecologic cancer cell panel viability, ATPlite luminescence, 48 h; series mostly up to 57.5 µM
Method in brief: as §3

Hek293T [2] = assay: as above; conditions: Gynecologic cancer cell panel viability, ATPlite luminescence, 48 h, control line for the selectivity index; series mostly up to 57.5 µM
Method in brief: as §3

JEG-3 = assay: as above; conditions: Gynecologic cancer cell panel viability, ATPlite luminescence, 48 h; series mostly up to 57.5 µM
Method in brief: as §3

OV90 = assay: as above; conditions: Gynecologic cancer cell panel viability, ATPlite luminescence, 48 h; series mostly up to 57.5 µM
Method in brief: as §3

HEK293T [3] = assay: qHTS assay to identify novel small-molecules to repurpose for Merkel cell carcinoma treatment (AID 1296009); conditions: MCC and control cell lines, CellTiter-Glo viability, 72 h; further: nearly all actives have a fitted effect of over 60% in size
Method in brief: as §2

WaGa = assay: as above; conditions: MCC and control cell lines, CellTiter-Glo viability, 72 h; series mostly up to 46 µM
Method in brief: as §2

HACAT = assay: as above; conditions: MCC and control cell lines, CellTiter-Glo viability, 72 h; at 44.8 µM (top of the series) unless noted
Method in brief: as §2

NIH3T3 [4] = assay: as above; conditions: MCC and control cell lines, CellTiter-Glo viability, 72 h; at 44.8 µM (top of the series) unless noted
Method in brief: as §2
On the % scale 0 is the no-effect control and ±100 the full control effect.

CCCCCCCCCC(=O)O[C@H]1CC[C@H]2[C@@H]3CCC4=CC(=O)CC[C@@H]4[C@H]3CC[C@]12C
inactive: max response (KB-3-1) -10.4% | max response (NIH3T3 [1]) -3.4% | outcome (CRL-7250) | outcome (MCC-13) | Potency (MCC-26) | Potency (MKL-1) | Potency (MKL-2) | Potency (UISO) | Potency (C33A) | outcome (CAOV3) | outcome (CASKI) | Potency (Es-2) | Potency (HeLa) | outcome (Hek293T [2]) | outcome (JEG-3) | Potency (OV90)

CCOC(=O)CC(SP(=S)(OC)OC)C(=O)OCC (stereo not drawn)
inactive: max response (KB-3-1) -10.3% and -23.1% | max response (NIH3T3 [1]) -6.65% and 2.23% | outcome (CRL-7250) | outcome (HEK293T [3]; at 44.8 µM (top of the series)) | outcome (HEK293T [3]; at 92 µM (top of the series)) | outcome (MCC-13) | Potency (MCC-26) | Potency (MKL-1) | Potency (MKL-2) | Potency (UISO) | Potency (WaGa) | Potency (C33A) | outcome (CAOV3) | outcome (CASKI) | Potency (Es-2) | Potency (HeLa) | outcome (Hek293T [2]) | outcome (JEG-3) | Potency (OV90)

CC(C)[C@H]1C(=O)N2CCC[C@H]2[C@]2(O)O[C@](NC(=O)[C@@H]3C[C@@H]4c5cccc6[nH]cc(c56)C[C@H]4N(C)C3)(C(C)C)C(=O)N12
inactive: max response (KB-3-1) 22.9%

C[N+]1(CCF)[C@@H]2CC[C@H]1CC(OC(=O)C(O)(c1ccccc1)c1ccccc1)C2 (stereo partly drawn)
inactive: max response (KB-3-1) -9.39% | outcome (NIH3T3 [1]) | outcome (CRL-7250) | outcome (HACAT) | outcome (MCC-13) | Potency (MKL-1) | Potency (MKL-2) | outcome (NIH3T3 [4]) | Potency (UISO) | Potency (WaGa) | Potency (C33A) | outcome (CAOV3) | outcome (CASKI) | Potency (Es-2) | Potency (HeLa) | outcome (Hek293T [2]) | outcome (JEG-3) | Potency (OV90)

COc1cccc([C@@]2(O)CCCC[C@@H]2CN(C)C)c1
inactive: max response (KB-3-1) 0.535% | outcome (NIH3T3 [1]) | outcome (CRL-7250) | outcome (MCC-13) | Potency (MCC-26) | Potency (MKL-1) | Potency (MKL-2) | outcome (NIH3T3 [4]) | Potency (UISO) | Potency (WaGa) | Potency (C33A) | outcome (CASKI) | Potency (Es-2) | Potency (HeLa) | outcome (Hek293T [2]) | outcome (JEG-3) | Potency (OV90)

CN=C1CN(O)C(c2ccccc2)=c2cc(Cl)ccc2=N1
inactive: max response (KB-3-1) -12.7% and 2.13%

COC(=O)C(c1ccccc1)C1CCCCN1 (stereo not drawn)
inactive: max response (KB-3-1) 5.58%

COc1ccc2c3c1O[C@H]1[C@H](O)CC[C@H]4[C@@H](C2)N(C)CC[C@@]341
inactive: max response (KB-3-1) -6.57% | outcome (NIH3T3 [1]) | outcome (CRL-7250) inactive [at 92 µM] | outcome (HACAT) inactive [at 92 µM] | outcome (MCC-13) | Potency (MCC-26) | Potency (MKL-2) | outcome (NIH3T3 [4]) inactive [at 92 µM] | Potency (UISO) | Potency (WaGa) | Potency (C33A) | outcome (CASKI) | Potency (Es-2) | Potency (HeLa) | outcome (Hek293T [2]) | outcome (JEG-3) | Potency (OV90)

CCc1cc2c(s1)-n1c(C)nnc1CN=C2c1ccccc1Cl
inactive: max response (KB-3-1) -14.4% | outcome (NIH3T3 [1]) | outcome (CRL-7250) | outcome (MCC-13) | Potency (MCC-26) | Potency (MKL-1) | Potency (MKL-2) | outcome (NIH3T3 [4]) | Potency (UISO) | Potency (WaGa) | Potency (C33A) | outcome (CAOV3) | outcome (CASKI) | Potency (Es-2) | Potency (HeLa) | outcome (Hek293T [2]) | outcome (JEG-3) | Potency (OV90)

Cc1nnc2n1-c1ccc(Cl)cc1C(c1ccccc1Cl)=NC2
inactive: max response (KB-3-1) 1.66%

C[C@]12CC[C@@H]3c4ccc(OC(=O)N(CCCl)CCCl)cc4CC[C@H]3[C@@H]1CC[C@@H]2OP(=O)(O)O
inactive: max response (KB-3-1) -0.529% | outcome (KB-3-1) | max response (NIH3T3 [1]) 2.9% | outcome (CRL-7250) | outcome (HACAT) | outcome (MCC-13) | Potency (MCC-26) | Potency (MKL-1) | Potency (MKL-2) | Potency (UISO) | Potency (WaGa) | Potency (C33A) | outcome (CASKI) | Potency (Es-2) | Potency (HeLa) | outcome (Hek293T [2]) | outcome (JEG-3) | Potency (OV90)

O=C(O)/C=C\C(=O)O
inactive: max response (KB-3-1) -5.31% | max response (NIH3T3 [1]) -5.56%

Nc1ccn(C[C@@H](CO)OCP(=O)(O)O)c(=O)n1
inactive: max response (KB-3-1) -9.56%

CCCC(C)(COC(N)=O)COC(N)=O
inactive: max response (KB-3-1) 1.51%

O=C1Nc2ccc(Cl)cc2C(c2ccccc2)=NC1O (stereo not drawn)
inactive: max response (KB-3-1) -4.67% and -16.2%

Clc1ccc2c(c1)C(c1ccccc1)=NCc1nncn1-2
inactive: max response (KB-3-1) 2.88%

CN1C(=O)CC(=O)N(c2ccccc2)c2cc(Cl)ccc21
inactive: max response (KB-3-1) 9.14%

O=C1Nc2ccc(Cl)cc2C(c2ccccc2Cl)=NC1O (stereo not drawn)
inactive: max response (KB-3-1) 3.46%

CN[C@@H](C)Cc1ccccc1
inactive: max response (KB-3-1) -3.3%

NC(=O)c1cc([N+](=O)[O-])cc([N+](=O)[O-])c1
inactive: max response (KB-3-1) -1.64% | max response (NIH3T3 [1]) 4.48% | outcome (CRL-7250) | outcome (MCC-13) | Potency (MCC-26) | Potency (MKL-1) | Potency (MKL-2) | Potency (UISO) | Potency (WaGa) | Potency (C33A) | outcome (CASKI) | Potency (Es-2) | Potency (HeLa) | outcome (Hek293T [2]) | Potency (OV90)

CCCCCN(C)CCC(O)(P(=O)(O)O)P(=O)(O)O
inactive: max response (KB-3-1) 1.98% | outcome (KB-3-1) | outcome (NIH3T3 [1])

O=C(O)CCCc1ccc(N(CCCl)CCCl)cc1
inactive: max response (KB-3-1) 1.55% | outcome (KB-3-1) | max response (NIH3T3 [1]) -8.46% and -0.549% | outcome (CRL-7250) | outcome (HACAT) | outcome (MCC-13) | Potency (MKL-1) | Potency (MKL-2) | Potency (UISO) | Potency (WaGa) | Potency (C33A) | outcome (CASKI) | Potency (Es-2) | Potency (HeLa) | outcome (Hek293T [2]) | outcome (JEG-3) | Potency (OV90)

CC(C)N(CCC(C(N)=O)(c1ccccc1)c1ccccn1)C(C)C (stereo not drawn)
inactive: max response (KB-3-1) -6.29% and -10.8% | max response (NIH3T3 [1]) -23.6% and -1.68% | outcome (CRL-7250) | outcome (HACAT) | outcome (MCC-13) | Potency (MKL-1) | Potency (MKL-2) | Potency (UISO) | Potency (WaGa) | Potency (C33A) | outcome (CAOV3) | outcome (CASKI) | Potency (Es-2) | Potency (HeLa) | outcome (Hek293T [2]) | outcome (JEG-3) | Potency (OV90)
